We go through 21 compounds from PubChem BioAssay (EPA / NIEHS).

For orientation: AC50 means the midpoint of the concentration-response curve, whichever way the signal moves.

Calls of active or inactive are those of the source. How the source made its calls: active means hit-call score of the fitted dose curve at least 0.9, where 1 is the maximum; inactive means score below 0.9.

What all share (settings): primary human HUVEC with PBMC; actives raise or lower the signal
Read-out in test [1]: Interleukin-1 alpha (IL1a), IL1A (gene 3552)
Description: BSK_LPS_IL1a: BioMAP Diversity Plus: LPS Assay for Interleukin-1 alpha (IL1a) Biomarker Activity (AID 2283080). The gist of the method:
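Primary human HUVEC and PBMC co-culture stimulated with LPS is dosed and harvested at 24 h. Both increases and decreases in ELISA-measured IL-1a are scored relative to DMSO.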

Read-out in test [2]: Monocyte Chemoattractant Protein-1 (MCP1), CCL2 (gene 6347)
The test can be described thus: BSK_LPS_MCP1: BioMAP Diversity Plus: LPS Assay for Monocyte Chemoattractant Protein-1 (MCP1) Biomarker Activity (AID 2283081).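 On AC50: secreted MCP-1 protein quantified by ELISA in culture supernatant.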 In short, it runs like this: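 Values derive from bidirectional fitting against DMSO of ELISA-measured MCP-1 in a human primary endothelial and mononuclear cell co-culture, 24 h after chemical addition under LPS activation.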

Test [3] can be described thus: BSK_LPS_PGE2: BioMAP Diversity Plus: LPS Assay for Prostaglandin E2 (PGE2) Biomarker Activity (AID 2283082). The gist of the method: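 Endpoint derived from bidirectional curve fitting versus DMSO of ELISA-measured PGE2 in LPS-stimulated human primary vascular co-culture (HUVEC with PBMC) harvested at 24 h.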
Read-out in test [4]: Macrophage colony-stimulating factor (MCSF), CSF1 (gene 1435)
The test can be described thus: BSK_LPS_MCSF: BioMAP Diversity Plus: LPS Assay for Macrophage colony-stimulating factor (MCSF) Biomarker Activity (AID 2283083). In short, it runs like this:
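Bidirectional fit versus DMSO of ELISA-measured M-CSF in co-cultured human umbilical vein endothelial cells and PBMC, sampled 24 h after dosing.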

Read-out in test [5]: Tissue Factor, F3 (gene 2152)
Description: BSK_LPS_TissueFactor: BioMAP Diversity Plus: LPS Assay for Tissue Factor Biomarker Activity (AID 2283084). In short, it runs like this:
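Read-out: CD142 ELISA, 24 h. System: LPS-driven human endothelial/PBMC co-culture. Analysis: up- or down-signal fitted against DMSO.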

Read-out in test [6]: Tumor necrosis factor (Homo sapiens) (UniProt P01375)
The test can be described thus: BSK_LPS_TNFa: BioMAP Diversity Plus: LPS Assay for Tumour Necrosis Factor alpha (TNFa) Biomarker Activity (AID 2283085).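 On AC50: TNFa protein level quantified by ELISA in the co-culture.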 The gist of the method: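 Primary human vascular co-culture of HUVEC and PBMC; TNFa ELISA 24 h after treatment, analysed as increase or decrease relative to DMSO control.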

Read-out in test [7]: Vascular cell adhesion molecule 1 (VCAM1), VCAM1 (gene 7412)
Description: BSK_LPS_VCAM1: BioMAP Diversity Plus: LPS Assay for Vascular cell adhesion molecule 1 (VCAM1) Biomarker Activity (AID 2283086). The gist of the method:
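Primary human vascular co-culture (umbilical vein endothelium plus PBMC) stimulated with LPS received chemical; 24 h later VCAM-1 was read by ELISA. Overt cytotoxicity was assessed by sulforhodamine B staining of parallel cultures at the same time point.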

Read-out in the next test: CD38, CD38 (gene 952)
Description: BSK_SAg_CD38: BioMAP Diversity Plus: SAg Assay for CD38 Biomarker Activity (AID 2283087). In short, it runs like this: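 Fluorescence ELISA of cell-surface CD38 served as the read-out, with either increase or decrease fitted against DMSO controls. Cells were a human umbilical vein endothelium plus PBMC co-culture under SEB/TSST-1 stimulation, measured 24 h after dosing.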

Read-out in the next test: CD40, CD40 (gene 958)
Description: BSK_SAg_CD40: BioMAP Diversity Plus: SAg Assay for CD40 Biomarker Activity (AID 2283088). The gist of the method:
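Endpoint derived by fitting increases or decreases versus DMSO controls. CD40 is detected by fluorescence ELISA in a human vascular co-culture of endothelium and PBMC at 24 h.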

Read-out in a further test: CD69, CD69 (gene 969)
The test can be described thus: BSK_SAg_CD69: BioMAP Diversity Plus: SAg Assay for CD69 Biomarker Activity (AID 2283089).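 On AC50: cell surface CD69 protein quantified by ELISA with fluorescence detection.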 The gist of the method:
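HUVEC co-cultured with PBMC were dosed with chemical, and CD69 was measured by ELISA with fluorescence read-out 24 h later. Bidirectional curve fitting used DMSO as negative control and activity baseline.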

Tumor necrosis factor (Homo sapiens), sequence (P01375 whole entry, looked up): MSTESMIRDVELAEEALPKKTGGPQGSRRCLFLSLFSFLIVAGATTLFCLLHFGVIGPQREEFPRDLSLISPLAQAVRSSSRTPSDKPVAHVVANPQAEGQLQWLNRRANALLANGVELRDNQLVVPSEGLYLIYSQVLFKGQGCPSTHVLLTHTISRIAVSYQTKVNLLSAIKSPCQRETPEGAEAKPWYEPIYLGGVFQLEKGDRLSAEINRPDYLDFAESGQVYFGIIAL

In the case of `c1ccc(OP(Oc2ccccc2)Oc2ccccc2)cc1`, the result in test [1], in [2], in test [3], in [4], in test [5] and in test [6] was inactive. Besides, the outcome was “inactive” in test [7]; “inactive” with CD38, CD38 (gene 952); “inactive” with CD40, CD40 (gene 958); “inactive” with CD69, CD69 (gene 969).
On to `O=P(OCC(Br)CBr)(OCC(Br)CBr)OCC(Br)CBr` (stereo not given), for which the result in test [1], in [2], in [3], in [4], in test [5] and in test [6] was inactive. Moreover, the outcome was “inactive” in [7]; “inactive” with CD38, CD38 (gene 952); “inactive” in the test with CD40, CD40 (gene 958); “inactive” with CD69, CD69 (gene 969).
Regarding `O=C(O)C(F)(F)OC(F)(F)C(F)(F)OC(F)(F)C(=O)O`, the outcome in test [1], in test [2], in [3], in test [4], in [5] and in [6] was inactive. Besides, the outcome is “inactive” in [7]; “inactive” in the test with CD38, CD38 (gene 952); “inactive” with CD40, CD40 (gene 958); “inactive” with CD69, CD69 (gene 969).
As to `O=S1(=O)OCC2C(CO1)C1(Cl)C(Cl)=C(Cl)C2(Cl)C1(Cl)Cl` (stereo not given), the result in test [1], in [3], in [4], in test [5], in [6] and in [7] was inactive. The outcome in the test with CD38, CD38 (gene 952) was “inactive”; with CD40, CD40 (gene 958) it was “inactive”; with CD69, CD69 (gene 969) it was “inactive”. In test [2], the AC50 was 10500 nM (active).
Consider `Cc1ccc2c(c1N)C(=O)c1ccccc1C2=O`, for which the outcome in test [1], in test [2], in test [3], in test [4], in test [6] and in test [7] was inactive. Besides, the outcome was “inactive” with CD40, CD40 (gene 958) and “inactive” with CD69, CD69 (gene 969). For the same compound, the AC50 was 20000 nM (active) in [5] and 12600 nM (active) with CD38, CD38 (gene 952).
With `CCNc1nc(Cl)nc(NC(C)(C)C)n1`, the outcome in [1], in test [2], in test [3], in [4], in [5] and in [7] was inactive. Also, in the test with CD69, CD69 (gene 969), the result was inactive. In addition, the AC50 in test [6] is 5470 nM (active); with CD38, CD38 (gene 952) it was 7930 nM (active); with CD40, CD40 (gene 958) it was 20000 nM (active).
In the case of `COP(N)(=S)OC`, the outcome in test [1], in test [2], in test [3], in test [4], in test [5] and in [6] was inactive. The outcome in [7] was “inactive”; in the test with CD38, CD38 (gene 952) it was “inactive”; with CD40, CD40 (gene 958) it was “inactive”; in the test with CD69, CD69 (gene 969) it was “inactive”.
Regarding `c1ccc2c(c1)Nc1ccccc1S2`, the outcome in test [1] was “inactive”; in test [2], “inactive”; in [4], “inactive”; in test [5] it was “inactive”; in test [7] it was “inactive”; in the test with CD38, CD38 (gene 952), “inactive”. In addition, the result with CD69, CD69 (gene 969) was inactive. Also, the AC50 in [3] was 374 nM (active); in [6], 148 nM (active); with CD40, CD40 (gene 958), 26800 nM (active).
As for `O=[N+]([O-])c1ccc(Cl)c(Cl)c1`, the result in test [1], in test [2], in test [3], in test [4], in test [5] and in [6] was inactive. Moreover, the outcome is “inactive” in test [7]; “inactive” in the test with CD38, CD38 (gene 952); “inactive” with CD40, CD40 (gene 958); “inactive” with CD69, CD69 (gene 969).
For the compound `CCC1(c2ccccc2)C(=O)N=C(O)NC1=O` (stereo not given), the result in test [1], in test [2], in [3], in test [4], in [5] and in test [6] was inactive. Also, the outcome in test [7] was “inactive”; with CD38, CD38 (gene 952) it was “inactive”; with CD40, CD40 (gene 958) it was “inactive”; with CD69, CD69 (gene 969), “inactive”.
For `CCN(CC)c1ccccc1`, the outcome in test [1], in test [2], in test [3], in [4], in test [5] and in test [6] was inactive. The outcome in test [7] was “inactive”; in the test with CD38, CD38 (gene 952), “inactive”; in the test with CD40, CD40 (gene 958), “inactive”; with CD69, CD69 (gene 969), “inactive”.
As to `CCCCc1ccccc1`, the outcome in test [1], in test [2], in test [3], in [4], in [5] and in test [6] was inactive. Besides, the outcome in test [7] was “inactive”; in the test with CD38, CD38 (gene 952), “inactive”; in the test with CD40, CD40 (gene 958), “inactive”; with CD69, CD69 (gene 969) it was “inactive”.
As to `OCC1CO1` (stereo not given), the result in test [1], in test [2], in test [3], in [4], in [5] and in test [6] was inactive. Also, the outcome in test [7] was “inactive”; with CD38, CD38 (gene 952), “inactive”; with CD40, CD40 (gene 958), “inactive”; with CD69, CD69 (gene 969), “inactive”.
Consider `CCCCOCCOP(=O)(OCCOCCCC)OCCOCCCC`, for which the result in test [1], in [2], in test [3], in [4], in [5] and in test [6] was inactive. Moreover, the outcome in [7] was “inactive”; in the test with CD38, CD38 (gene 952), “inactive”; in the test with CD40, CD40 (gene 958) it was “inactive”; in the test with CD69, CD69 (gene 969) it was “inactive”.
Consider `O=P1(N(CCCl)CCCl)NCCCO1` (stereo not given), for which the result in [1], in test [2], in test [3], in test [4], in test [5] and in [6] was inactive. In addition, the outcome is “inactive” in test [7]; “inactive” with CD38, CD38 (gene 952); “inactive” with CD40, CD40 (gene 958); “inactive” in the test with CD69, CD69 (gene 969).
With `O=C(O)C(F)(F)OC(F)(F)C(F)(F)OC(F)(F)F`, the outcome in test [1], in test [2], in test [3], in test [4], in test [5] and in test [6] was inactive. For the same compound, the outcome in test [7] was “inactive”; in the test with CD38, CD38 (gene 952), “inactive”; in the test with CD40, CD40 (gene 958), “inactive”; with CD69, CD69 (gene 969) it was “inactive”.
As to `C=CC(=O)OCC(CC)(COC(=O)C=C)COC(=O)C=C`, the AC50 is 1460 nM (active) in test [1]; 3290 nM (active) in test [2]; 1910 nM (active) in [4]; 2290 nM (active) in [5]; 2790 nM (active) in test [7]; 1780 nM (active) in the test with CD38, CD38 (gene 952). Moreover, the AC50 with CD40, CD40 (gene 958) is 2120 nM (active); with CD69, CD69 (gene 969), 2300 nM (active). The result in test [3] and in test [6] was inactive.
As for `c1nc[nH]n1`, the outcome in test [1], in [2], in [3], in test [4], in [5] and in test [6] was inactive. The outcome was “inactive” in test [7]; “inactive” with CD38, CD38 (gene 952); “inactive” with CD40, CD40 (gene 958); “inactive” in the test with CD69, CD69 (gene 969).
Turning to `FC(F)(F)C(F)(C(F)(F)F)C(F)(F)C(F)(F)CC1CO1` (stereo not given), the result in test [1], in [2], in test [3], in test [4], in test [5] and in test [6] was inactive. The outcome in [7] was “inactive”; in the test with CD38, CD38 (gene 952) it was “inactive”; with CD40, CD40 (gene 958), “inactive”; with CD69, CD69 (gene 969), “inactive”.
Take `CCOC(=O)c1ccccc1C(=O)OCC`: the result in test [1], in test [2], in [3], in test [4], in test [5] and in [6] was inactive. Besides, the outcome was “inactive” in test [7]; “inactive” with CD38, CD38 (gene 952); “inactive” in the test with CD40, CD40 (gene 958); “inactive” with CD69, CD69 (gene 969).
In the case of `O=C(O)C(Cl)Cl`, the result in test [1], in test [2], in test [3], in test [4], in [5] and in [6] was inactive. The outcome in test [7] was “inactive”; with CD38, CD38 (gene 952), “inactive”; with CD40, CD40 (gene 958) it was “inactive”; in the test with CD69, CD69 (gene 969) it was “inactive”.
